Our source for the growth inhibition values is PubChem BioAssay (NCI).

This is part of a sample that, as a whole, favours compounds with a hit. Of some 79,000 tested, about 15% had one in any assay. Unmarked numbers belong to inactive results. The source made the active and inactive calls. Rule as the data show it: active = growth inhibition above about 70%; inactive = the rest. Where a SMILES comes first, the peptide text is derived from it.

The assay in a line: NCI Yeast Anticancer Drug Screen. Data for the rad50 strain (AID 155).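 Also: 0% = growth of vehicle-only cultures of the same strain.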 Conditions: S. cerevisiae rad50 strain growth inhibition; at 50.0 µM; hits give high values. Summed up: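 Readout: growth inhibition relative to vehicle-treated cultures. Compound exposure was carried out in a genetically defined yeast strain deficient in DNA damage repair.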
As for `c1ccc2c(C3CO3)c3ccc4ccccc4c3cc2c1` (stereo not given), the growth inhibition was 99% (active).
In the case of `O=C(NC(=O)c1c(F)cccc1F)Nc1cccc(C(F)(F)F)c1` it was 8.55%; in that of `CC(C)(C)CC(C)(C)[N+](=O)[O-]`, -1.15%.
On to `CC(OC1CC(=O)CC2C(=O)C=CC(=O)C12)c1ccccc1` (stereo not given), for which the growth inhibition was 25.1%.
In the case of `Cn1cc(N=P(c2ccccc2)(c2ccccc2)c2ccccc2)c(=O)n(C)c1=O` it was -5.8%; in that of `O=c1[nH]cnc2ncnn12`, 20%.
In the case of `CCOc1c(Cl)cc(Cl)cc1C(c1ccc(Cl)cc1S(=O)(=O)O)c1cc(Cl)cc(Cl)c1OCC` it was 99.2% (active); in that of `COC(=O)C1(C)CCCC2(C)C3CC4OC4(C(C)C)CC3(O)CCC12` (stereo not given), -4.5%.
In the case of `CC(=O)NC(C(=O)NC(C)C(=O)N1CCCC1C(=O)O)C(C)C` (stereo not drawn) (Ac-Val-Ala-Pro-OH; configuration not given here), the growth inhibition is 19.1%.
In the case of `Cc1cc(Br)cc(C)c1NC(=O)C(=O)C1C(=O)C(CC2C(=O)c3ccccc3C2=O)C(=O)CC1(C)C` (stereo not given) it was 36.1%; in that of `O=C(O)c1cccc(C2=CCCC2)c1`, 15.2%; in that of `CCC(=O)C(=O)c1ccccc1`, -12.9%.
With `CSc1c(C#N)c(N)nc2c(N=Nc3ccc(Cl)cc3)c(N)nn12`, the growth inhibition was 8.75%.
For `Oc1cccc2ccc(Br)nc12`, the growth inhibition was -10.1%.
As for `c1ccc(P(CCCP(c2ccccc2)c2ccccc2)c2ccccc2)cc1`, the figure is -15.7%; as for `CC(C=O)C1CCCCC1` (stereo not given), 9.15%; as for `O=C(OCC(Cl)(Cl)Cl)N1[C@H]2C3=C(CCC3)[C@@H]([C@H]3O[C@H]32)N1C(=O)OCC(Cl)(Cl)Cl`, -38.8%.
In the case of `CCOc1c(N=Nc2ccccc2C)c(C)nn1C(N)=S` it was 18.1%.
In the case of `O=[N+]([O-])c1ccc(N/N=C2\C=CCCC2)c([N+](=O)[O-])c1` it was -0.95%.
For `CCOc1cccc(C=Nc2ccccc2SSc2ccccc2N=Cc2cccc(OCC)c2O)c1O`, the growth inhibition is 42.2%.
For `Cc1cccc(NC(=O)O/N=C(\Cl)C(C)C)c1`, the growth inhibition was -13.8%.
In the case of `O=c1c(-c2c(-c3ccccc3)oc3ccc(Cl)cc3c2=O)c(-c2ccccc2)oc2ccc(Cl)cc12` it was 18.9%; in that of `NNC(=O)c1nc[nH]c1C(=O)NN`, 2.95%; in that of `CSCCC(N)=O`, -10.2%.
As for `CC(=O)c1cc([N+](=O)[O-])c[nH]1`, the figure is 9.05%; as for `CC(C)=Cc1cc(-c2cc(C=C(C)C)on2)no1`, 8.1%; as for `CN1C(C(=O)O)CCC1C(=O)O` (stereo not given), -1.2%.
For the molecule `O=C(N/N=C\c1cccc2c([N+](=O)[O-])cccc12)Nc1ccccc1`, the growth inhibition is -30.6%.
As for `CCOc1ccc(C(C)c2cc3c(cc2OC)OCO3)cc1` (stereo not given), the figure is 20.7%; as for `Cc1ccccc1-c1nc2c([nH]1)c(=O)n(C)c(=O)n2C`, 32.8%; as for `CCC(c1cccc(OC)c1)C(C(=O)O)c1ccc(OC)cc1` (stereo not given), 5%.
As for `N#CCCOCCSCCC#N`, the figure is 3%; as for `C1C[OH+]CC[OH+]CCNCC[OH+]CC[OH+]CCN1.Cl.[Cl-].[Pt+4]`, 8.7%; as for `O=NN(CCCl)C(=O)NCc1ccc[n+]([O-])c1`, 19.7%.
As for `C/C=C/c1nc2ccccc2[nH]1`, the figure is -11.2%; as for `N#CC(c1ccccc1)c1cccc(C(=O)O)c1` (stereo not given), -16.9%.
In the case of `Cn1cc(C2(C)CC(C)(C)c3c2n(C)c2ccccc32)c2ccccc21` (stereo not given), the growth inhibition is 0.3%.
As for `OCCN(c1ccccc1)c1nc(N(CCO)c2ccccc2)nc(N(CCO)c2ccccc2)n1`, the figure is 2.7%; as for `N#CCCN(C1=NN(C(=O)CC(=O)Nc2cccc(Cl)c2)C(c2ccccc2)C1)c1ccccc1Cl` (stereo not given), 8.2%.
In the case of `CNC(=S)N(C)c1ccccc1` it was 0.6%.
